Hits are enriched below; roughly 9.3% of the tested compounds scored in any of these assays.
Htt clearance = mutant huntingtin protein clearance. HeLa Exon1htt(103Q)mCFP, aggregate imaging; zero = plate's median compound well. inhibition, % at 1.5 µM. actives 0.42% (n = 47,000). AID 853;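 active = inhibition of aggregate fluorescence above about 70%, also judged a hit by eye on the cell image, limit read from the data, passing the limit was not always enough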;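 also: cells exposed to compound for three days before fixation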
NADH enzymes = inhibitors of enzymes used to reach an NAD/NADH endpoint; coupled PK/LDH NADH assays, four targets; IC50, µM (titrated, usually from 10 µM); actives 0.02% (n = 65,000); AID 774;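 active = single-dose screening hits from any of four coupled enzyme assays that gave an IC50 when retested across doses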;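 also: the DPM-DC format reads NADH fluorescence rather than 340 nm absorbance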
A340 absorber = compound absorbs light at 340 nm. compound absorbance at 340 nm, fold over control. fold change at 10 µM. 65,000 tested, under 10 active;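 active = at 10 µM dose, initial 340 nm absorbance at least 2 fold that of control wells; inactive = change under 2 fold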;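 also: initial absorbance extrapolated from kinetic A340 decline of NADH oxidation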
M1 antag = M1 muscarinic receptor (rat) antagonism | P08482 | CHO-M1 cells, Fluo-4 calcium, ACh EC80 antagonist mode; hits give low values | B-score at 10 µM | actives 3.4% (n = 64,000) | AID 628;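 active = calcium fluorescence response, raw or row-and-column corrected B-score, differing from the plate sample mean either way at a set confidence level, mostly lower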
Target sequence (P08482 whole entry, looked up): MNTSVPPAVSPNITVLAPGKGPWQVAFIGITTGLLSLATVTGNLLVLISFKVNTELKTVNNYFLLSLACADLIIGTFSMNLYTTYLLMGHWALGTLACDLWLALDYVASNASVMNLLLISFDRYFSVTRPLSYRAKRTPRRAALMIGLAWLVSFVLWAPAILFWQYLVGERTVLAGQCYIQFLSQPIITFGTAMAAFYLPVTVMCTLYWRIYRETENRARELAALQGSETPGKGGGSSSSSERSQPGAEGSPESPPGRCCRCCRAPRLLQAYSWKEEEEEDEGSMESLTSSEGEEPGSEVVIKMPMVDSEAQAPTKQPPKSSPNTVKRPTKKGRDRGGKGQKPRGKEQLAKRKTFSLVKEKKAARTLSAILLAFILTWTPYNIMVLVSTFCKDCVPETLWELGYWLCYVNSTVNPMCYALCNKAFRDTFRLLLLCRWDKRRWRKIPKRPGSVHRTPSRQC
Autofluor 339 = intrinsic fluorescence of library compounds, ex339/em460 – biochemical, MLSMR library, data from DPM-DC assay, artefact control, profiling panel. compound autofluorescence, ex339/em460 nm, NADH buffer; hits give high values; 1 = no-compound wells, NADH background. fluorescence fold increase at 10 µM. actives 5.5% (n = 65,000). AID 709;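 active = at 10 µM, mean starting fluorescence two-fold or more over control wells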;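 also: signal is the first read of a kinetic run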
M1 ag = agonists of M1 muscarinic receptor | CHO-M1 cells, Fluo-4 calcium fluorescence, agonist mode; hits give high values | B-score at 10 µM | actives 3% (n = 64,000) | AID 626;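 active = fluorescence rise, raw or as B-score row- and column-corrected plate score, outside the 99.7% band of its plate's samples, either direction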
Each line names hits and unclear results; the compound was inactive in the other large screens.

C=CCn1c(SCC(=O)NC2CCCCC2)nnc1C(C)NC(=O)c1cccs1 (configuration not stated)	none (no result: Htt clearance)
CCOC(=O)CSc1nc(-c2ccc3c(c2)OCO3)ccc1C#N	Autofluor 339 2.25
CCn1cc(C(=O)NCC2CCCO2)c2cc(OC)c(OC)cc2c1=O (configuration not stated)	none
Cc1ccc2nc3c(cc(C(=O)NCC4CCCO4)n3C)c(=O)n2c1 (configuration not stated)	Autofluor 339 3 (no result: Htt clearance)
CC1CN(S(=O)(=O)c2ccc(C(=O)Nc3sc4c(c3C(N)=O)CCN(C)C4)cc2)CC(C)O1 (configuration not stated)	none (no result: Htt clearance)
CCCCn1nc(-c2ccccc2)c2nc3ccccc3nc21	Htt clearance 74 (no result: NADH enzymes, A340 absorber, M1 antag, Autofluor 339, M1 ag)
CC1=C(C(=O)Nc2ccccc2)C(c2ccc(C)o2)n2ncnc2N1 (configuration not stated)	none (no result: Htt clearance)
COc1ccc(C2CC(=O)C(C=NCCN3CCOCC3)=C(O)C2)cc1 (configuration not stated)	none
CC1(C)Cc2c(sc3nn[nH]c(=O)c23)CO1	none
Cc1ccc(-c2nc(CN(C)C)cc(CN(C)C)c2O)cc1	Autofluor 339 3.8
CCOC(=O)C1CCN(Cc2ccc(C(=O)OC)cc2)CC1	M1 antag -5.6, M1 ag 41
Cc1cc(NC(=O)NC2CCCN2S(=O)(=O)c2ccc(Cl)cc2)no1 (configuration not stated)	none (no result: Htt clearance)
Nc1nnnn1/N=C/c1cccc(OCc2ccccc2Cl)c1	none (no result: NADH enzymes, A340 absorber, M1 antag, Autofluor 339, M1 ag)
COC(=O)C1(C)Nc2ccccc2C(=O)N1c1ccccc1OC (configuration not stated)	Autofluor 339 2.1 (no result: Htt clearance)
COc1cccc(C2C(C(=O)c3sc(C)nc3C)=C(O)C(=O)N2CCN(C)C)c1OC (configuration not stated)	none (no result: Htt clearance)
CC1CN(S(=O)(=O)c2cccc(-c3cn4cccnc4n3)c2)CC(C)O1 (configuration not stated)	Autofluor 339 3.78 (no result: Htt clearance)
Clc1c(CSc2nc3ccccc3o2)nc2sccn12	none
COC(=O)CC(=O)CSc1nc(C)cc(C)c1C#N	Autofluor 339 3.8
CN1CCN(c2cc3c(c4c2[nH]c2ccccc24)C(=O)CC(C)(C)C3)CC1	Autofluor 339 2.1 (no result: Htt clearance)
CCn1c2ccccc2c2cc(N)ccc21	Autofluor 339 2.9 (no result: Htt clearance)
CSc1nnc2n(Cc3ccccc3)c(=O)c3c4c(sc3n12)COC(C(C)C)C4 (configuration not stated)	none (no result: NADH enzymes, A340 absorber, M1 antag, Autofluor 339, M1 ag)
CC(=O)/C=C(\C)Nc1ccc(-c2cnc(-c3ccccc3)o2)cc1	Autofluor 339 2.2 (no result: Htt clearance)
CCOc1ccc(C2C(C#N)=C(N)Oc3cc(C)n(CCN(C)C)c(=O)c32)cc1OCC (configuration not stated)	none
CCCn1cnc2c(c1=O)c1nc3ccccc3nc1n2CCc1ccccc1	Autofluor 339 4 (no result: Htt clearance)
Cc1ccccc1-n1c(=O)cc(NCc2ccc3c(c2)OCO3)[nH]c1=O	none
CCCCCCCC(=O)N/N=C(\C)c1cccnc1	none (no result: NADH enzymes, A340 absorber, M1 antag, Autofluor 339, M1 ag)
Cc1cccc(NC(=O)Cn2cnc3ccccc3c2=O)c1C	none (no result: NADH enzymes, A340 absorber, M1 antag, Autofluor 339, M1 ag)
CCOCCCn1c(=S)[nH]c2cc(C(=O)N3CCOCC3)ccc2c1=O	none
O=C(Nc1ccc2snnc2c1)Nc1cccc2ccccc12	none (no result: NADH enzymes, A340 absorber, M1 antag, Autofluor 339, M1 ag)
O=C1c2ccccc2NC2CCCCCN12 (configuration not stated)	Autofluor 339 3 (no result: Htt clearance)
Cc1cccc(Oc2coc3cc(OC(=O)c4cc5ccccc5oc4=O)ccc3c2=O)c1	none (no result: NADH enzymes, A340 absorber, M1 antag, Autofluor 339, M1 ag)
O=C(c1cccs1)N(CCO)Cc1cc2cc3c(cc2[nH]c1=O)OCCO3	Autofluor 339 2.5
Cc1nn(-c2ccccc2)c2sc(C(=O)OC3CCOC3=O)cc12 (configuration not stated)	Autofluor 339 5 (no result: Htt clearance)
CCC(=O)Nc1ccc2c(c1)C(=O)N(C1CCCCC1)C2=O	Autofluor 339 3.93
Cc1nn(Cc2ccccc2)c2sc(C(=O)N3CCN(Cc4ccc5c(c4)OCO5)CC3)cc12	none (no result: Htt clearance)
CN(Cc1ccccc1)Cc1nc2c([nH]1)c(=O)n(C)c(=O)n2C	none (no result: Htt clearance)
CCCC(=O)Nc1ccc(-c2nc3cc(C)c(C)cc3o2)cc1	Autofluor 339 3.79 (no result: Htt clearance)
Cc1sc(NC(=O)c2oc3ccccc3c2C)c(C#N)c1C	Autofluor 339 3.8
CCCCn1c(C)nc2c(=O)n(C)c(=O)[nH]c21	none (no result: Htt clearance)
O=C(COc1ccccc1)NCCc1cn2ccsc2n1	none (no result: Htt clearance)
Nc1c(C(=O)NC2CCCCC2)nsc1C(=O)OCC(=O)NC1CCCCC1	Autofluor 339 3.11
C=CCn1cnc2c(c1=O)c1nc3ccccc3nc1n2-c1ccc(Cl)cc1	none (no result: Htt clearance)
O=C(Nc1nc(-c2ccccn2)cs1)C1CC1	none
O=C(Nc1cccc(Cl)c1N1CCCC1)c1cccc(-c2cc3ccccc3oc2=O)c1	none (no result: NADH enzymes, A340 absorber, M1 antag, Autofluor 339, M1 ag)
CCOc1ccc(C(=O)N2CCC(C(=O)c3ccc4c(c3)OCCO4)CC2)cc1	none
COc1cccc(-n2nnnc2SCC(=O)c2ccc(NC(C)=O)cc2)c1	none
